# Reference: PubChem BioAssay (NCI)
# The panel holds about 83,000 compounds, 20% with a hit somewhere; the sample as a whole holds those more often.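 Interpretation: 100, growth as untreated; towards 0, rising growth inhibition; 0, no net growth; 0 to -100, cell death. Compounds scoring below 10 were considered active.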 Unmarked numbers belong to inactive results. Active and inactive are the calls of the source.
# How the values were obtained:
# Assay in all cases: NCI-60 one-dose screen, 48 h (100 = growth as untreated, 0 = no growth, -100 = all killed)
# Details in all cases: 10 µM unless noted
# DU-145 prostate = tested on: DU-145 prostate
# K-562 leukemia = tested on: K-562 leukemia
# MALME-3M melanoma = tested on: MALME-3M melanoma
# MDA-MB-231 breast = tested on: MDA-MB-231 breast
# RXF 393 renal = tested on: RXF 393 renal
# SF-268 CNS = tested on: SF-268 CNS
# SF-295 CNS = tested on: SF-295 CNS
# SF-539 CNS = tested on: SF-539 CNS
# UACC-257 melanoma = tested on: UACC-257 melanoma
# M14 melanoma = tested on: M14 melanoma
SMILES,growth (DU-145 prostate),growth (K-562 leukemia),growth (MALME-3M melanoma),growth (MDA-MB-231 breast),growth (RXF 393 renal),growth (SF-268 CNS),growth (SF-295 CNS),growth (SF-539 CNS),growth (UACC-257 melanoma),growth (M14 melanoma)
COC12C=C/C(=C(/C(=O)OCc3ccncc3)C(=O)CCCCCCCCC3(OC)C=C/C(=C(/C(=O)OCc4ccncc4)C(=O)CCCCCCCC1)O3)O2,-60.7% (active),-4.08% (active),-67.7% (active),1.77% (active),-82.7% (active),-28% (active),-23.8% (active),-60.1% (active),-29.6% (active),-24.4% (active)
O=C(C[C@]1(O)C(=O)Nc2ccccc21)c1cccc(C(F)(F)F)c1,99.2%,96%,83.1%,91%,101%,85.8%,96.3%,88%,99.7%,93.1%
CCOC(=O)c1ccc(NC(=O)c2nc(-c3cc(OC)c(OC)c(OC)c3)n(-c3ccc(Cl)cc3)n2)cc1,102%,85.7%,91.4%,69.4%,86.3%,84%,96.9%,97%,96.5%,97.6%
O=C(/C=C/c1ccccc1)Nc1ncc(Cc2ccccc2Cl)s1,26.9%,12.6%,53.8%,40.3%,-7.17% (active),71.6%,-2.76% (active),-16.3% (active),77.1%,8.18% (active)
COc1ccc(C2CC(c3ccc(Nc4nc(Nc5ccccc5)nc(Nc5ccccc5)n4)cc3)=NN2C(C)=O)cc1 (stereo not given),144%,75.2%,110%,95.5%,-10.9% (active),139%,99.5%,121%,88.4%,107%
c1cnc2c(-c3nc4ccc5[nH]ncc5c4c4c3CCCC4)c[nH]c2c1,27.7%,21%,63.8%,30.7%,42.7%,40.4%,32.1%,42.9%,98.3%,59%
Cc1cc(N2CCN(CCNc3ccnc4cc(Cl)ccc34)CC2)nc(N2CCOCC2)n1,74.8%,14.6%,60.1%,34.3%,42.9%,70.4%,75.5%,29.6%,54%,48%
N#CC1=C(N)Oc2c(ccc3ccccc23)C1c1ccccc1 (stereo not given),13.4%,9.05% (active),46.5%,28.3%,68.5%,19.2%,8.94% (active),-3.42% (active),37.5%,3.13% (active)
COc1ccc(\C=N/N=C(N)/C(N)=N\N=C/c2ccc(OC)cc2)cc1,113%,99.9%,106%,107%,96.9%,100%,97.3%,92.7%,121%,111%
Cc1ccc(/C=C2\COc3ccc(O)cc3C2=O)cc1,103%,17.9%,90.3%,90.7%,96.3%,86.3%,105%,98.7%,103%,93.1%
N#Cc1nc(-c2ccc(F)cc2)oc1S(=O)(=O)N1CCCCC1,99%,7.64% (active),42.8%,78.1%,55.4%,106%,104%,72.6%,91.2%,68.7%
CC(C)c1ccc(Cc2cnc(NC(=O)c3cc(Br)cs3)s2)cc1,38.5%,18.2%,31.1%,55.8%,-5.08% (active),48.2%,9.99% (active),4.75% (active),53.4%,15.8%
N#Cc1nc(-c2ccc(Cl)cc2)oc1S(=O)(=O)N1CCN(c2ccc(F)cc2)CC1,97.3%,24.6%,92.6%,103%,109%,97.6%,101%,98.3%,94.5%,95%
CC(C)C1=NOC(=O)C1=Cc1cn(-c2ccccc2)nc1-c1ccc(F)cc1,74%,29.2%,90.8%,98.1%,82.2%,91.2%,95.5%,89.6%,91%,67.4%
C=C1C(=O)O[C@H]2[C@H]1CC/C(COC(=O)NCc1ccc(Cn3c(=O)sn(CCCCC)c3=O)cc1)=C\CC[C@@]1(C)O[C@@H]21,9.23% (active),1.16% (active),-14.5% (active),31.1%,11.6%,78.6%,102%,46.5%,47.1%,2.8% (active)
C#CCOc1cccc(Nc2ncnc3cc(NC(=O)C=C)ccc23)c1,5.4% (active),5.87% (active),33.9%,20.5%,-17% (active),27.6%,45%,0.0579% (active),25.3%,13%
CC/C=C\C[C@H](O)C/C=C1/C(=O)C=C[C@@H]1C/C=C\CCCC(=O)N(C)C,16.4%,5.58% (active),8.29% (active),18.3%,-65.1% (active),16.6%,-1.42% (active),14.7%,-9.75% (active),5.92% (active)
COC(=O)C1Cc2ccccc2CN1C(=O)c1ccc2c(c1)Cc1ccccc1-2 (stereo not given),59.8% [50 µM],21.2% [50 µM],17.7% [50 µM],42.3% [50 µM],51.2% [50 µM],49.3% [50 µM],30.2% [50 µM],70.1% [50 µM],29% [50 µM],30.9% [50 µM]
Cn1cc(-c2csc(-c3c[nH]c4ccc(Br)cc34)n2)c2ccnc(Cl)c21,42.9%,17.6%,112%,54.8%,51%,86.7%,62.1%,67.6%,17.4%,43.2%
COc1cc(/C=C2/C=C(c3ccccc3)N(CCc3ccc(S(N)(=O)=O)cc3)C2=O)cc(OC)c1OC,109%,93.6%,84.2%,96.8%,96.1%,107%,99.2%,101%,84%,89.8%
O=C1/C(=C/c2ccc([N+](=O)[O-])cc2)COc2ccc(O)cc21,92.6%,11.2%,96.1%,80.8%,98.9%,84%,98.6%,94.5%,106%,88.2%
CC/C(=C(/c1ccc(Cl)cc1)c1ccc(OCCN2CCCCC2)cc1)c1ccc(OC)cc1,82.8%,2.95% (active),75.4%,73.3%,47.9%,86.5%,55.1%,65.5%,54.2%,28.2%
CC(=O)O[C@H]1CC2CCC3C(CC[C@@]4(C)C3C[C@H]([N+]3(C)CCCCC3)[C@@H]4OC(C)=O)[C@@]2(C)C[C@@H]1N1CCCCC1 (stereo not given in full),120%,104%,121%,91%,113%,115%,96.4%,110%,98%,106%
Cc1cc(=O)n(C(=O)Nc2ccccc2Cl)c2cc(O)ccc12,108%,109%,93%,101%,109%,95.8%,101%,97.8%,96.5%,96.4%
COc1ccc(CNc2c3ccccc3nc3ccccc23)cc1,48%,6.97% (active),40%,47.4%,27.6%,63.4%,39.1%,27.5%,52.3%,37.1%
O=S(=O)(NCCNc1nccc(-c2c(-c3ccc(F)c(O)c3)nc3sccn23)n1)c1ccc(O)cc1,43.8%,28.9%,31%,45.6%,25.8%,37%,60.2%,81.2%,58.9%,27.2%
O=C1/C(=C/c2ccccc2O)CC/C1=C\c1ccccc1O,46.1%,7.41% (active),80.4%,44.3%,67.5%,71.3%,98.6%,82.3%,86.3%,61.3%
